# Compound activity from PubChem.
# Only some compounds are listed: those with a hit (about 22% of all), similar ones and a draw of the others.
# Measles CPE: protection of cells from measles virus | protection (pct of control), % at 4 µM | Measles virus-infected cells, CPE protection, absorbance | AID 841 | hit rate 1.5% among 140,000; in the data active means protection mostly above about 24%, no sharp cut-off; inactive means mostly below about 26%
# CYP2C19 inhib: inhibitors of human CYP2C19 | AID 778 | hit rate 21% among 96,000 | P33261 | CYP2C19 Supersomes, luciferin-H EGE luminescence, 30 min | inhibition, % at 5 µM;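 active means CYP2C19 inhibition above a set limit at 5 µM in the primary screen, cut at about 50% in these data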
# CYP2C9 activ: activators of human CYP2C9. AID 1024. recombinant CYP2C9, luciferin-H conversion, luminescence; stronger effect = higher value; factor 1 = untreated enzyme, 0 = blocked. hit rate 1.4% among 96,000. activation factor at 5 µM;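 active means activation factor of 2 or more for CYP2C9 at a 5 µM dose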
# Target sequence (P11712 whole entry, looked up): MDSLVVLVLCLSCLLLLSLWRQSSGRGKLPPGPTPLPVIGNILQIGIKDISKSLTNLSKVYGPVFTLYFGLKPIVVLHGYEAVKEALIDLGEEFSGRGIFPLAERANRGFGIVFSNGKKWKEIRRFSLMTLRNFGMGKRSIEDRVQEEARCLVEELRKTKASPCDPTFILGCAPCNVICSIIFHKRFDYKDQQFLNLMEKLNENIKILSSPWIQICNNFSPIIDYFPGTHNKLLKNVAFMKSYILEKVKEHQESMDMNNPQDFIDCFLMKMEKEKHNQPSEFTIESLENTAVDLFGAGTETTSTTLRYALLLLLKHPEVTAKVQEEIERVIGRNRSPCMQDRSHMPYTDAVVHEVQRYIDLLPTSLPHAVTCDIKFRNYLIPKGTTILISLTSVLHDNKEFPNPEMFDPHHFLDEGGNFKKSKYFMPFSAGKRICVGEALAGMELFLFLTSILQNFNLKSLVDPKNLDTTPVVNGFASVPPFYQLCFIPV
# CYP2C19 act: cytochrome P450 2C19 (human) activation. recombinant CYP2C19, luciferin-H EGE luminescence; stronger effect = higher value; 0 = fully inhibited enzyme, 1 = untreated enzyme. activation factor at 5 µM. 96,000 tested, under 10 active. AID 1025;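 active means activation factor of at least 2 at 5 µM in the primary screen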
# CYP2C9 inh: inhibitors of human CYP2C9. inhibition, % at 5 µM. P11712. CYP2C9 Supersomes, luciferin-H conversion, luminescence. hit rate 20% among 96,000;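 active means blocking of liver enzyme CYP2C9 beyond about 50% at 5 µM, limit read from the data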
# Hits are given with their value; i = inactive; nt = no result given.
SMILES,Measles CPE,CYP2C19 inhib,CYP2C9 activ,CYP2C19 act,CYP2C9 inh
CCCn1nnnc1SCC(=O)c1ccc(NC(C)=O)cc1,i,i,i,i,i
O=C(Nc1cccc(F)c1)C1CCN(c2nnnn2-c2ccccc2)CC1,i,i,i,i,50.6
O=[N+]([O-])c1ccc(N2N=C(c3ccco3)CC2c2ccccc2)cc1 (centres undefined),i,i,i,i,78
CC(C)COc1ccc(-c2cc(C(=O)NN)[nH]n2)cc1,i,nt,nt,nt,nt
CCc1ccc(NC(=O)Cn2c(=O)n(CCCC(=O)NCc3ccco3)c(=O)c3ccccc32)cc1,i,i,i,i,i
COC(=O)c1cc(Oc2ccc(C(=O)OC)cc2N)cc(C(=O)OC)c1,i,i,i,i,i
COc1ccc(OC)c(NC(=S)N2CCC(C(O)(c3ccccc3)c3ccccc3)CC2)c1,i,nt,nt,nt,nt
CCC(NC(=O)NCc1cccnc1)(C(F)(F)F)C(F)(F)F,i,87,i,i,73
CCOC(=O)C(NC(=O)c1ccccc1Cl)(Nc1ccc(C)c(C)c1)C(F)(F)F (centres undefined),i,nt,nt,nt,nt
CCC(C)Sc1nc2c(c(=O)[nH]c(=O)n2C)n1Cc1ccccc1Cl (centres undefined),nt,i,i,i,i
COc1ccc(S(=O)(=O)Nc2cc(Sc3ncn[nH]3)c(O)c3ccccc23)cc1,i,97,i,i,94
CCC(c1nc2ccccc2c(=O)n1-c1nc2ccccc2s1)N1C(=O)c2ccccc2C1=O (centres undefined),i,nt,nt,nt,nt
COc1ccccc1NC(=S)NNC(=S)Nc1ccc(OC(F)F)cc1,i,nt,nt,nt,nt
O=C1CC(c2ccccc2)c2ccc(O)cc2O1 (centres undefined),i,i,i,i,54
CCCn1c(N)c(C(=O)CSc2nnc(-c3ccco3)n2Cc2ccccc2)c(=O)[nH]c1=O,i,nt,nt,nt,nt
O=C1OC(c2ccccc2)C2(CCCC2)C(=O)C12CCCC2 (centres undefined),i,i,i,i,i
CCCCCCn1c(C(C)NC(=O)c2ccco2)nc2ccccc21 (centres undefined),i,i,i,i,56
N/C(=N\OS(=O)(=O)c1ccc(Br)cc1)c1ccncc1,i,i,i,i,58
CCOC(=O)c1c(C)[nH]c(C)c1C(=O)CSc1nnnn1-c1ccccc1,i,99,i,i,88
COC(=O)c1ccccc1NC(=S)NC(=O)c1ccccc1C,i,51,i,i,i
S=C(c1ccc2c(c1)OCO2)N1CCCCCC1,i,99.2,i,i,54.6
Cn1c(=O)c(=O)n(C)c2cc(S(=O)(=O)Nc3ccc4c(c3)OCCO4)ccc21,i,i,i,i,54
CCn1c(CNC(=O)c2cccc(C)c2)nc2ccccc21,i,i,i,i,i
CC1CCCN(C(=O)C(Cc2ccccc2)n2cccc2)C1 (centres undefined),i,67,i,i,i
CCSc1n[nH]c(=O)[nH]c1=O,i,i,i,i,i
SMILES,Measles CPE,CYP2C19 inhib,CYP2C9 activ,CYP2C19 act,CYP2C9 inh
O=C(NCN1CCc2ccccc2C1)c1ccccc1,i,81,i,i,i
CC(=O)N(CCO)Cc1cc2cc(C)cc(C)c2[nH]c1=O,i,i,i,i,i
COc1nc(N)c(S(=O)(=O)c2ccc(C)cc2)cc1C#N,i,53,i,i,53
CCOCCCN1C(=O)C(O)=C(C(C)=O)C1c1cccs1 (centres undefined),i,nt,nt,nt,nt
C=CCn1c(N)c(C(=O)NCc2cccnc2)sc1=S,i,96,i,i,78
O=C(Nc1ccccc1C(=O)NCc1ccco1)c1ccco1,i,i,i,i,70.9
O=C(CSCc1ccccc1)N1CCN(c2ccc(F)cc2)CC1,i,i,i,i,i
Cc1nnsc1C(=O)Nc1cc(Cl)ccc1Cl,i,nt,nt,nt,nt
CC(=O)C1=C(O)C(=O)N(CCc2c[nH]c3ccccc23)C1c1cccc(O)c1 (centres undefined),25,i,i,i,i
COc1cc(C(c2nnnn2C2CCCC2)N2CCc3ccccc3C2)ccc1O (centres undefined),i,i,i,i,57
O=C1[C@@H]2[C@@H]3C[C@@H]([C@H]4ON=C(c5ccc(OCc6ccccc6)cc5)[C@@H]34)[C@@H]2C(=O)N1c1ccc2c(c1)OCO2,i,nt,nt,nt,nt
CN(C)S(=O)(=O)c1cccc(C(=O)Nc2cc(Cl)cc(Cl)c2)c1,i,i,i,i,98
Cc1cccc(OCC(=O)Nc2ccc(S(=O)(=O)N3CCCC3)cc2)c1,i,i,i,i,i
CCc1nc2ccccc2n1CC(O)COc1ccc(NC(C)=O)cc1 (centres undefined),i,nt,nt,nt,nt
Cc1cc(N2CCN(c3ccccc3F)CC2)nc2cc(O)ccc12,i,56.9,2,i,i
COc1cc(OC)cc(C(=O)NCCNC(=O)c2ccccc2)c1,i,53.3,i,i,i
S=C(NCc1ccc(Cl)cc1)Nc1ccccc1,i,nt,nt,nt,nt
Cc1ccc(N(C(=O)C(F)(F)F)C(C(=O)NC2CCCCC2)c2cccs2)cc1 (centres undefined),i,i,i,i,55
NC(=O)CSc1nc(-c2ccccc2)c(-c2ccccc2)o1,i,nt,nt,nt,nt
O=C(CSc1nc2cccnc2n1Cc1ccccc1)NCc1ccco1,i,58,i,i,i
O=C(NCC1CCCO1)c1onc(CSc2cccc3ccccc23)c1C(=O)O (centres undefined),i,i,i,i,82.2
O=C(COC(=O)C1CCN(/C=C/C(=O)C(F)(F)F)CC1)Nc1ccccc1,i,nt,nt,nt,nt
CC(=O)Nc1ccc(Nc2cc(C)nc3c(-c4ccccc4)c(C)nn23)cc1,93,nt,nt,nt,nt
CC(=O)Nc1ccc(S(=O)(=O)N2CCc3ccccc3C2)cc1,i,65.0,i,i,i
CN1CCN(C(=O)CN2C(=O)CC(C)(C)S(=O)(=O)c3ccccc32)CC1,i,i,i,i,i
SMILES,Measles CPE,CYP2C19 inhib,CYP2C9 activ,CYP2C19 act,CYP2C9 inh
Cn1c2ccccc2c2c(C(=O)N3CCN(C(=O)c4ccco4)CC3)cn(C3CCCCC3)c(=O)c21,i,i,i,i,74
COc1ccc(/C=N/NS(=O)(=O)c2ccccc2)cc1OS(=O)(=O)c1ccc(C)cc1,i,52,i,i,93
COc1ccc(Nc2nc(-c3sc(NC(C)=O)nc3C)cs2)cc1,i,82,i,i,81
COc1ccc(N2CCN(c3ccc(NC(=O)C4CCCCC4)cc3C#N)CC2)cc1,i,i,i,i,i
O=S(=O)(NCc1cccnc1)c1cccs1,i,i,i,i,i
CCOC(=O)c1c(C)n(OCc2ccccc2)c2ccc3nonc3c12,i,i,i,i,60
O=C(CCSc1ccc(Cl)c(Cl)c1)NC12CC3CC(CC(C3)C1)C2,i,i,i,i,i
O=C1/C(=C/c2ccc(F)c(F)c2)CSc2sccc21,i,i,i,i,78
O=C1C2CSCN2C(=O)CN1CCCN1CCN(C(c2ccccc2)c2ccccc2)CC1 (centres undefined),i,nt,nt,nt,nt
Cc1[nH]nc2c1C(c1ccc(OC(=O)c3ccco3)cc1)C(C#N)=C(N)O2 (centres undefined),i,i,i,i,58
